This is part of a sample that, as a whole, favours compounds with a hit. Of some 83,000 tested, about 20% had one in any assay.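 The endpoint reported here, percent growth, reads 100 for growth as untreated, 0 for no net growth and -100 for all cells dead.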 Activity calls are given as the source filed them. How the source made its calls: active means growth percent below 10; inactive means the rest.
Columns and labels:
Experiment in all cases: NCI-60 one-dose screen, 48 h (100 = growth as untreated, 0 = no growth, -100 = all killed)
Conditions in all cases: 10 µM
SR leukemia = tested on: SR leukemia
RPMI-8226 leukemia = tested on: RPMI-8226 leukemia
OVCAR-8 ovarian = tested on: OVCAR-8 ovarian
OVCAR-5 ovarian = tested on: OVCAR-5 ovarian
OVCAR-4 ovarian = tested on: OVCAR-4 ovarian
SK-OV-3 ovarian = tested on: SK-OV-3 ovarian
IGROV1 ovarian = tested on: IGROV1 ovarian
OVCAR-3 ovarian = tested on: OVCAR-3 ovarian
HS 578T breast = tested on: HS 578T breast
NCI/ADR-RES ovarian = tested on: NCI/ADR-RES ovarian
T-47D breast = tested on: T-47D breast
BT-549 breast = tested on: BT-549 breast
MDA-MB-435 melanoma = tested on: MDA-MB-435 melanoma
SW-620 colon = tested on: SW-620 colon
MCF7 breast = tested on: MCF7 breast
HCT-116 colon = tested on: HCT-116 colon
HCC-2998 colon = tested on: HCC-2998 colon
KM12 colon = tested on: KM12 colon

Measured: growth

CC(C)c1[nH]nc2c(NCc3ccc(-c4ccccn4)cc3)nc(SCCN)nc12
inactive: OVCAR-8 ovarian 10.9% | OVCAR-5 ovarian 13.6% | IGROV1 ovarian 10.3% | HS 578T breast 11.1% | NCI/ADR-RES ovarian 48%
active: SR leukemia -7.09% | RPMI-8226 leukemia -16.7% | OVCAR-4 ovarian -3.8% | SK-OV-3 ovarian 3.32% | OVCAR-3 ovarian 5.51% | T-47D breast -15.6% | BT-549 breast -32% | MDA-MB-435 melanoma -39.6% | SW-620 colon 5.99% | MCF7 breast 1.59% | HCT-116 colon 5.28% | HCC-2998 colon -22.9% | KM12 colon 5.47%

COc1ccc(C(=O)c2sc3nc(-c4cccs4)ccc3c2N)cc1OC
inactive: SR leukemia 14.5% | RPMI-8226 leukemia 43.4% | OVCAR-8 ovarian 53% | OVCAR-5 ovarian 82.2% | OVCAR-4 ovarian 61.2% | SK-OV-3 ovarian 70.9% | IGROV1 ovarian 63.3% | OVCAR-3 ovarian 45.1% | HS 578T breast 50.4% | NCI/ADR-RES ovarian 37.8% | T-47D breast 25.3% | BT-549 breast 48.9% | SW-620 colon 45.4% | MCF7 breast 24.7% | HCT-116 colon 43.3% | HCC-2998 colon 82% | KM12 colon 38.1%
active: MDA-MB-435 melanoma 5.62%

COc1cc(C2C=C(c3ccc(Cl)cc3)N=C3SC(C)=CN32)cc(OC)c1OC (stereo unspecified)
inactive: RPMI-8226 leukemia 47.5% | OVCAR-8 ovarian 93.6% | OVCAR-5 ovarian 85.2% | OVCAR-4 ovarian 77.4% | SK-OV-3 ovarian 118% | IGROV1 ovarian 96.6% | OVCAR-3 ovarian 103% | HS 578T breast 101% | NCI/ADR-RES ovarian 97.6% | T-47D breast 72.2% | BT-549 breast 88.5% | MDA-MB-435 melanoma 72.9% | SW-620 colon 94.5% | MCF7 breast 67.6% | HCT-116 colon 50.3% | HCC-2998 colon 101% | KM12 colon 94.1%
active: SR leukemia 9.45%

O=C(Nc1ccc(Oc2ccc(Nc3nc4ccccc4s3)cc2)cc1)Nc1ccc(Cl)c(Cl)c1
inactive: RPMI-8226 leukemia 22.2% | OVCAR-8 ovarian 32.6% | OVCAR-5 ovarian 70.5% | OVCAR-4 ovarian 24.9% | SK-OV-3 ovarian 69% | IGROV1 ovarian 39.4% | OVCAR-3 ovarian 22.8% | HS 578T breast 61.9% | NCI/ADR-RES ovarian 25.3% | T-47D breast 13.9% | BT-549 breast 59.5% | MDA-MB-435 melanoma 25.4% | SW-620 colon 33.6% | MCF7 breast 29.3% | HCT-116 colon 16.8% | HCC-2998 colon 29.4% | KM12 colon 20.7%
active: SR leukemia 8.33%

Cn1c(N)c(N=Cc2ccccc2)c(=O)n(C)c1=O
inactive: SR leukemia 96.2% | RPMI-8226 leukemia 108% | OVCAR-8 ovarian 110% | OVCAR-5 ovarian 133% | OVCAR-4 ovarian 111% | SK-OV-3 ovarian 96.4% | IGROV1 ovarian 106% | OVCAR-3 ovarian 120% | HS 578T breast 100% | NCI/ADR-RES ovarian 110% | T-47D breast 108% | BT-549 breast 102% | MDA-MB-435 melanoma 114% | SW-620 colon 107% | MCF7 breast 103% | HCT-116 colon 92.8% | HCC-2998 colon 104% | KM12 colon 115%

CCOc1cc(Br)c(C(C)NC(=O)c2cccc(OC)c2)cc1OCC (stereo unspecified)
inactive: RPMI-8226 leukemia 36.3% | OVCAR-8 ovarian 84.3% | OVCAR-5 ovarian 88.7% | OVCAR-4 ovarian 64.5% | SK-OV-3 ovarian 96% | IGROV1 ovarian 73.8% | OVCAR-3 ovarian 74.8% | HS 578T breast 75.5% | NCI/ADR-RES ovarian 94.4% | T-47D breast 80.8% | BT-549 breast 87% | SW-620 colon 85.7% | MCF7 breast 64.4% | HCT-116 colon 56.2% | HCC-2998 colon 37.7% | KM12 colon 84.1%
active: SR leukemia 3.32% | MDA-MB-435 melanoma 6.36%

Cc1cc(C)c(C(=O)OC(C)CNC2CCCCC2)c(C)c1 (stereo unspecified)
inactive: SR leukemia 81.6% | RPMI-8226 leukemia 92.9% | OVCAR-8 ovarian 101% | OVCAR-5 ovarian 59.2% | OVCAR-4 ovarian 101% | SK-OV-3 ovarian 96.7% | IGROV1 ovarian 101% | OVCAR-3 ovarian 98.5% | HS 578T breast 100% | NCI/ADR-RES ovarian 92.3% | T-47D breast 100% | BT-549 breast 92.4% | MDA-MB-435 melanoma 90.8% | SW-620 colon 100% | MCF7 breast 97.8% | HCT-116 colon 86.3% | HCC-2998 colon 103% | KM12 colon 98.2%

O=C1/C(=C/c2ccc(O)cc2)Oc2ccc(Cl)cc21
active: IGROV1 ovarian -27.4%
inactive: SR leukemia 109% | RPMI-8226 leukemia 119% | OVCAR-8 ovarian 79.4% | OVCAR-5 ovarian 106% | OVCAR-4 ovarian 120% | SK-OV-3 ovarian 111% | OVCAR-3 ovarian 92.9% | HS 578T breast 87.1% | NCI/ADR-RES ovarian 87.3% | T-47D breast 72.2% | BT-549 breast 63.1% | MDA-MB-435 melanoma 82.5% | SW-620 colon 103% | MCF7 breast 43.2% | HCT-116 colon 65.7% | HCC-2998 colon 101% | KM12 colon 101%

CCCCn1c(=O)[nH]c(N)c(C(c2ccc(Cl)cc2)c2c(N)[nH]c(=O)n(CCCC)c2=O)c1=O
inactive: SR leukemia 24.2% | RPMI-8226 leukemia 25.5% | OVCAR-8 ovarian 46.7% | OVCAR-5 ovarian 87.8% | OVCAR-4 ovarian 42.7% | SK-OV-3 ovarian 56.5% | IGROV1 ovarian 46% | OVCAR-3 ovarian 27.2% | HS 578T breast 50.6% | NCI/ADR-RES ovarian 103% | T-47D breast 21% | BT-549 breast 49.8% | MDA-MB-435 melanoma 31.1% | SW-620 colon 64.2% | MCF7 breast 21.1% | HCT-116 colon 27.3% | HCC-2998 colon 54.7% | KM12 colon 35.3%

COc1ccc(-c2cc(/C=C3\C(=O)Nc4cc(Cl)ccc43)[nH]n2)cc1OC
active: MDA-MB-435 melanoma 7.28%
inactive: SR leukemia 21.9% | RPMI-8226 leukemia 79.8% | OVCAR-8 ovarian 104% | OVCAR-5 ovarian 95.7% | OVCAR-4 ovarian 85.6% | SK-OV-3 ovarian 78.2% | IGROV1 ovarian 50.7% | OVCAR-3 ovarian 53% | HS 578T breast 60.5% | NCI/ADR-RES ovarian 62.5% | T-47D breast 96.5% | BT-549 breast 80.1% | SW-620 colon 47.1% | MCF7 breast 32.2% | HCT-116 colon 50.9% | HCC-2998 colon 98.8% | KM12 colon 64.4%

CCOC(=O)C(=O)Cc1cccnn1
inactive: SR leukemia 101% | RPMI-8226 leukemia 102% | OVCAR-8 ovarian 103% | OVCAR-5 ovarian 103% | OVCAR-4 ovarian 102% | SK-OV-3 ovarian 106% | IGROV1 ovarian 109% | OVCAR-3 ovarian 122% | HS 578T breast 133% | NCI/ADR-RES ovarian 104% | T-47D breast 122% | BT-549 breast 101% | MDA-MB-435 melanoma 111% | SW-620 colon 109% | MCF7 breast 95.3% | HCT-116 colon 102% | HCC-2998 colon 112% | KM12 colon 108%

Cn1cnc([N+](=O)[O-])c1/C=C1\Oc2ccc(Cl)cc2C1=O
inactive: SR leukemia 20.7% | RPMI-8226 leukemia 70.7% | OVCAR-8 ovarian 72.5% | OVCAR-5 ovarian 108% | OVCAR-4 ovarian 92.3% | SK-OV-3 ovarian 96.2% | IGROV1 ovarian 73.1% | OVCAR-3 ovarian 86% | HS 578T breast 104% | NCI/ADR-RES ovarian 100% | T-47D breast 85.1% | BT-549 breast 109% | MDA-MB-435 melanoma 86.2% | SW-620 colon 72% | MCF7 breast 40.2% | HCT-116 colon 22.4% | HCC-2998 colon 97.4% | KM12 colon 82.9%

CCCc1c(C)nc2scc(-c3ccc(Cl)cc3)n2c1=O
inactive: SR leukemia 83.1% | RPMI-8226 leukemia 96.4% | OVCAR-8 ovarian 107% | OVCAR-5 ovarian 104% | OVCAR-4 ovarian 97.3% | SK-OV-3 ovarian 103% | IGROV1 ovarian 107% | OVCAR-3 ovarian 104% | HS 578T breast 101% | NCI/ADR-RES ovarian 101% | T-47D breast 86.5% | BT-549 breast 98.3% | MDA-MB-435 melanoma 108% | SW-620 colon 109% | MCF7 breast 95.2% | HCT-116 colon 99.1% | HCC-2998 colon 106% | KM12 colon 98.2%

COC(=O)c1cnc2c(c1)Oc1ccccc1-c1ccnn1-2
inactive: SR leukemia 85% | RPMI-8226 leukemia 95% | OVCAR-8 ovarian 91.9% | OVCAR-5 ovarian 108% | OVCAR-4 ovarian 103% | SK-OV-3 ovarian 95.4% | IGROV1 ovarian 95.7% | OVCAR-3 ovarian 114% | HS 578T breast 93.7% | NCI/ADR-RES ovarian 105% | T-47D breast 84.4% | BT-549 breast 102% | MDA-MB-435 melanoma 99.5% | SW-620 colon 99.4% | MCF7 breast 96.3% | HCT-116 colon 92.1% | HCC-2998 colon 99.7% | KM12 colon 109%

COC(=O)c1c(C)nc(Nc2nc3ccccc3s2)nc1-c1ccc(Cl)cc1Cl
inactive: SR leukemia 99.4% | RPMI-8226 leukemia 96.2% | OVCAR-8 ovarian 103% | OVCAR-5 ovarian 113% | OVCAR-4 ovarian 91.6% | SK-OV-3 ovarian 102% | IGROV1 ovarian 124% | OVCAR-3 ovarian 92.2% | HS 578T breast 108% | NCI/ADR-RES ovarian 104% | T-47D breast 105% | BT-549 breast 101% | MDA-MB-435 melanoma 111% | SW-620 colon 104% | MCF7 breast 78.5% | HCT-116 colon 98.4% | HCC-2998 colon 108% | KM12 colon 103%

COc1ccc(/C=C(\c2cc(OC)c(OC)c(OC)c2)c2nnc(-c3cccs3)o2)cc1
inactive: SR leukemia 78.3% | RPMI-8226 leukemia 83.9% | OVCAR-8 ovarian 47.6% | OVCAR-5 ovarian 99.4% | OVCAR-4 ovarian 26.6% | SK-OV-3 ovarian 62.7% | IGROV1 ovarian 71.7% | OVCAR-3 ovarian 82.6% | HS 578T breast 43.6% | NCI/ADR-RES ovarian 66.4% | T-47D breast 78.7% | BT-549 breast 84.4% | MDA-MB-435 melanoma 65.9% | SW-620 colon 89.1% | MCF7 breast 72.4% | HCT-116 colon 66.4% | HCC-2998 colon 89.2% | KM12 colon 90%

COc1cccc(C2(C)Nc3ccccc3-c3nc4ccccc4n32)c1 (stereo unspecified)
inactive: SR leukemia 87.7% | RPMI-8226 leukemia 96.4% | OVCAR-8 ovarian 105% | OVCAR-5 ovarian 109% | OVCAR-4 ovarian 112% | SK-OV-3 ovarian 104% | IGROV1 ovarian 101% | OVCAR-3 ovarian 112% | HS 578T breast 112% | NCI/ADR-RES ovarian 97% | T-47D breast 98.5% | BT-549 breast 108% | MDA-MB-435 melanoma 104% | SW-620 colon 108% | MCF7 breast 103% | HCT-116 colon 106% | HCC-2998 colon 106% | KM12 colon 108%

From PubChem BioAssay (NCI)
